Source: PubChem BioAssay (National Center for Advancing Translational Sciences (NCATS))
Sm TGR inh: qHTS Assay for the Inhibitors of Schistosoma Mansoni Peroxiredoxins; purified TGR, DTNB reduction, TNB absorbance 405 nm; Potency, µM (titrated, usually from 114 µM), actives largely listed as inhibitors; 360,000 tested, 3% active; active = well fitted inhibition curve with a large enough effect; inconclusive = small, poorly fitted or top-dose-only effect; inactive = no such curve, though single readings can be large or run the other way; note: nearly all actives have a fitted effect of over 60% in size
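First, TGR (20 nM dispensed) and NADPH were mixed with compound. Second, a 15 min room-temperature incubation followed. Third, further NADPH and then DTNB were added to start the reaction. Finally, TNB absorbance was monitored kinetically.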
SARS PLpro yeast: qHTS of Yeast-based Assay for SARS-CoV PLP | S. cerevisiae expressing SARS-CoV PLpro, growth rescue | Potency, µM (top dose mostly 32.9 µM), usual class: activators | 330,000 tested, 0.19% active | AID 485353, 2010; calls by dose curve; note: nearly all actives have a fitted effect of over 55% in size
A number is an active result; - = inactive; ? = inconclusive; . = not tested or not shown; [ ] = dose if it differs, or a comment. Most compounds without a hit are left out; they make up all but 3% or so of the library.

SMILES | Sm TGR inh | SARS PLpro yeast
Cc1ccccc1S(=O)(=O)Cc1ccc(C(=O)NC2CC2)o1 | - | -
O=C(NCc1ccc2c(c1)OCO2)c1ccc2c(c1)OCO2 | - | -
CCOC(=O)C1CCC(CN(Cc2ccc(Cl)cc2)S(=O)(=O)c2cccc(Cl)c2C)CC1 (stereo not drawn) | - | .
O=C(Nc1ccnn1C1CCN(Cc2cccnc2)CC1)c1ccccc1Cl | - | -
O=C(O)CCc1ccc(-c2cccs2)n1CC(=O)Nc1ccccc1C(F)(F)F | ? | -
CN1CCN(C(=O)C2=C[C@H](c3ccc(C(F)(F)F)cc3)C[C@H](OCc3ccc(CO)cc3)O2)CC1 | - | -
CCn1c(SCc2cccc(Br)c2)nnc1-c1nonc1NC(C)=O | - | .
Cc1ccc2c(c1)N=C(c1ccccc1)CC(C(Cl)Cl)=N2 | 16µM | -
CC(=O)N=c1sc2nc3ccccc3nc2n1N(C(C)=O)C(C)=O | 50µM | -
Cc1ccc(-c2c3c(=O)n(C)c(=O)n(C)c3c3c(C(F)(F)F)nc4ccccc4n23)cc1 | - | .
O=C(NCc1cccnc1)c1ccc(-c2cc(Cl)ccc2Cl)o1 | 40µM | -
CCOC(=O)c1cc(-c2ccccc2)n(CCC(=O)NC2CCCCC2)c1C | - | .
Cc1ccc(NC(=O)c2oc3ccccc3c2NC(=O)c2cc3ccccc3o2)cc1 | - | .
O=C1CC(N2CCC(c3nc4ccccc4s3)CC2)C(=O)N1Cc1ccccc1 (stereo not drawn) | ? | -
C#CCNC(=O)C1=C[C@H](c2ccccc2)[C@@H](CCCO)[C@H](OCC)O1 | 20µM | -
O=C(/C=C/c1ccco1)NCCc1ccccc1 | 7.9µM | -
CCN(CC)S(=O)(=O)c1ccc(C(=O)NCc2ccc3[nH]c4c(c3c2)CCCC4)cc1 | - | -
CCCN(CCC)CCCNC(=S)Nc1ccc2nc(N3CCN(CC)CC3)cc(C)c2c1 | - | -
COc1ccc(CNC(=O)CN(c2cc(C(F)(F)F)ccc2Cl)S(C)(=O)=O)cc1 | - | .
COc1ccc([C@]23Cc4cc(OC)c(OC)cc4C(O2)c2c(cc(-c4ccccc4)oc2=O)O3)cc1 | ? | -[6.58 µM]
CCOc1ccc(N2C(=O)NC(=O)/C(=C/c3cnc(SC)nc3)C2=O)cc1 | 8.91µM | -
O=C(CCC(=O)N1CC2CCCN2c2ccccc21)NCc1cccc(Cl)c1 (stereo not drawn) | - | .
Cc1ccc(C)c(NS(=O)(=O)c2ccc3oc(=O)c4ncn(C)c4c3c2)c1 | - | .
COc1ccc(NC(=S)Nc2cc(C)[nH]n2)cc1Cl | ? | -
O=c1n(Cc2ccccc2Cl)c2ccccc2c2nc(-c3ccccc3)nn12 | - | .
SMILES | Sm TGR inh | SARS PLpro yeast
COc1cccc(NC(=O)CSC2=Nc3ccccc3C3=NC(CCC(=O)NCCc4ccccc4)C(=O)N23)c1 (stereo not drawn) | - | .
Cc1ccc(NC(=O)CN2C(=O)N/C(=C/c3cc(C)n(-c4cccc(C(=O)O)c4)c3C)C2=O)cc1 | 20µM | -
CCOC(=O)N1CCC(Nc2c(-c3ccccc3)c(=O)c2=O)CC1 | 44.7µM | -
O=c1cc(CSc2n[nH]c(-c3ccccc3)n2)[nH]c2ccccc12 | - | .
COc1ccc(OC)c(NC(=O)c2c(NC(=O)CNCc3ccco3)sc3c2CCC3)c1 | - | -
CCOC(=O)C1CCN(Cc2ccc(O)c3ncccc23)CC1 | 2.82µM | ?
CCn1c(O)c(N=NC(=O)CNC(=O)c2ccco2)c2ccccc21 | - | -
CCn1c(COc2ccc(C)cc2)nnc1SCc1ccc(C#N)cc1 | - | -
Cc1cccc2cc(C3CC(c4ccco4)=NN3S(C)(=O)=O)c(Cl)nc12 (stereo not drawn) | 32µM | -
O=Cc1ccc(Sc2nnc(-c3ccccc3)o2)c([N+](=O)[O-])c1 | 11µM | -
COc1ccccc1CNC(=O)C1CCN(S(=O)(=O)c2ccc3c(ccn3C)c2)CC1 | - | .
COc1ccc2c(c1)c(=O)c(C(=O)c1ccc(C)cc1)cn2Cc1ccccc1F | - | .
CC(=O)c1ccc(NC(=S)NCc2cccnc2)cc1 | 40µM | -
Cc1ccc(C(C)C)c(OCc2ccc(C(=O)N/N=C/c3ccc(O)cc3O)cc2)c1 | - | 3.2µM
COC(=O)c1[nH]c2cc(OC)ccc2c1NC(=O)c1c(F)cccc1F | - | -
Cc1cc(C)cc(N2CN=c3s/c(=C\c4ccco4)c(=O)n3C2)c1 | - | -
Cn1nnnc1Sc1ncnc2scc(-c3ccc(C(F)(F)F)cc3)c12 | - | -
N#Cc1c(N)n(-c2cccc(Cl)c2)c2nc3ccccc3nc12 | - | .
C#CCNC(=O)C1=C[C@H](c2ccc(Br)cc2)C[C@H](OCCCCO)O1 | 16µM | -
O=C(CN1CCCN(S(=O)(=O)c2ccc(Br)cc2)CC1)Nc1cccc(C(F)(F)F)c1 | 35.5µM | .
O=c1c2cc(Br)ccc2[nH]c(=S)n1-c1ccccc1 | - | -
COC(=O)c1ccc(NS(=O)(=O)c2ccc3[nH]c(=O)oc3c2)cc1 | - | -
CCOC(=O)CNc1ccc2c(c1)OCO2 | 50.1µM | -
C=C1C(=O)O[C@@H]2C[C@@H](C)[C@H]3C=CC(=O)[C@]3(O)C[C@@H]12 | 35µM | -
Cc1cc(=O)n2nc(N3CCC(C(=O)NCc4ccccc4F)CC3)sc2n1 | - | 11µM
SMILES | Sm TGR inh | SARS PLpro yeast
Cc1ccc(C(=O)Nc2ccc(Br)cc2)cc1S(=O)(=O)NCc1ccccc1 | - | .
COC(=O)c1ccc(OCC2c3cc(OC)c(OC)cc3CCN2C(=O)COc2ccc(Cl)cc2)cc1 (stereo not drawn) | - | .
COC(=O)c1c(S(=O)(=O)N2CCOCC2)c(C)n(C)c1C | - | -
CCOCCCNC(=O)C(c1ccc(C)cc1)N(Cc1ccc2c(c1)OCO2)C(=O)c1ccccc1O (stereo not drawn) | - | .
COc1ccc(CN2CCN(CCc3ccccc3)C(CCO)C2)c(O)c1 (stereo not drawn) | 45µM | -
COc1ccc(S(=O)(=O)N(Cc2nc(-c3ccc(C)cc3)no2)C2CCCCC2)cc1 | - | .
CC(=O)OC(C(=O)NCc1ccco1)c1ccncc1 (stereo not drawn) | 45µM | -
CCC(C)NC(=O)CS(=O)(=O)Cc1nc(-c2cccc(OC)c2)oc1C (stereo not drawn) | ? | -
COc1cc(C2c3c(oc4cc(C)c(C)cc4c3=O)C(=O)N2CCCN2CCOCC2)ccc1O (stereo not drawn) | 35µM | .
Cc1cccc(N(C)S(=O)(=O)c2c(C(=O)N3CCCCCC3)c(C)n(C)c2C)c1 | - | .
COc1ccc(C2Nc3ccccc3C(=O)N2Cc2ccco2)cc1COc1ccc([N+](=O)[O-])cc1 (stereo not drawn) | - | -
COC(=O)N1C(=O)[C@](c2ccc(OC)cc2)(C(C)C)N1C(=O)OC | 45µM | -
CC(=O)OCC1=C(C(=O)O)N2C(=O)C(NC(=O)Cn3nc(C(F)F)c(Cl)c3C)C2SC1 (stereo not drawn) | 22µM | -
Oc1cc(NCc2ccccc2)cc2cccnc12 | - | -
CCOC(=O)C1CCC(CN(Cc2ccc(Cl)cc2)S(=O)(=O)c2ccc(Br)cc2)CC1 (stereo not drawn) | - | .
COCCCn1c(SCC(=O)N2CC(=O)Nc3ccccc32)nnc1-c1ccoc1C | - | -
Cc1cc2cc(C(c3nnnn3C(C)(C)C)N(Cc3ccco3)CC3CCCO3)c(=O)[nH]c2cc1C (stereo not drawn) | ? | -
COc1ccc(OCc2nc(C#N)c(NCc3ccccc3Cl)o2)cc1 | - | .
N#Cc1ccccc1Cn1c(=O)n(-c2ccc(F)c(Cl)c2)c(=O)c2sccc21 | - | .
CN(C1=C(N2CCOCC2)C(=O)c2ccccc2C1=O)c1ccccc1 | 25µM | -
O=C(/C=C/c1ccco1)Nc1cc(Cl)ccc1C(=O)O | ? | -
CCN(CC)CCN(C(=O)c1ccc(N2C(=O)CCC2=O)cc1)c1nc2cc3c(cc2s1)OCCO3 | 45µM | -
Cc1ccc(NC(=O)Cn2c(=O)n(CC(=O)NCCc3ccccc3)c(=O)c3ccccc32)cc1C | - | .
O=C1CC(N2CCN(c3ccccn3)CC2)C(=O)N1CC(c1ccccc1)c1ccccc1 (stereo not drawn) | 7.08µM | -
COC(=O)c1cc2oc3ccccc3c2n1CC(=O)Nc1cccc(SC)c1 | - | .
C(=N\Nc1nc2ccccc2[nH]1)/c1ccccc1 | - | -
COc1ccccc1/C=C/C=N/n1c(-c2n[nH]c3c2CCC3)n[nH]c1=S | - | -
